Source: PubChem (National Center for Advancing Translational Sciences (NCATS))
CRE Fsk mod = Cell signaling CRE-BLA (Fsk stim) | AID 662, 2007 | Potency, µM (top dose mostly 38.2 µM), for inactives: at the top dose activity change, negative = inhibition, actives largely listed as activators | CHO CRE-bla reporter (cAMP response element driving beta-lactamase), forskolin EC10, beta-lactamase ratio | 71,000 compounds, 2.5% hits; active means well fitted activation curve with a large enough effect in the signal ratio, with a control signal flat, not every such curve was filed as active; inconclusive means small, poorly fitted or top-dose-only effect, or effect the other way, or a change in a side signal; the % refers to the signal ratio; further: potency means the concentration at half of the fitted maximal effect; % of control where 0% means no effect
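Using CellSensor CRE-bla CHO cells in Opti-MEM with 0.5% dialyzed FBS, compounds were titrated with EC10 NKH 477 for 3 h at 37 °C. CCF4 ratio (460/530 nm) gave %Activity; AC50 derived.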
HADH2 inh = qHTS Assay for Inhibitors of HADH2 (Hydroxyacyl-Coenzyme A Dehydrogenase, Type II) | 3-hydroxyacyl-CoA dehydrogenase type-2 (Homo sapiens), Q99714 | recombinant HADH2, NADH fluorescence, beta-hydroxybutyryl-CoA | Potency, µM (series often up to 57.1 µM), inactives show top-dose activity change, negative = inhibition, most hits filed as inhibitors | 73,000 compounds, 3.4% hits; further: potency means the concentration at half of the fitted maximal effect; on the % scale 0 is the no-effect control and ±100 the full control effect; nearly all actives have a fitted effect of over 60% in size
Target sequence (Q99714 whole entry, looked up, one chain of several): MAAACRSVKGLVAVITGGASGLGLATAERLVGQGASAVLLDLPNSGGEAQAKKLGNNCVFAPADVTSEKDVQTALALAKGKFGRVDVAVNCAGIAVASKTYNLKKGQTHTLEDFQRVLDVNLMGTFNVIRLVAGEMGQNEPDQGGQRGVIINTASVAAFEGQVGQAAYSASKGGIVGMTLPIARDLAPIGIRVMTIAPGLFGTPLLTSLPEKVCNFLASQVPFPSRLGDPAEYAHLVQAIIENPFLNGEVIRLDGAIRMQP
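E. coli-expressed His-tagged HADH2 tested at 20 nM in alkaline Tris buffer (pH 9.0); oxidation of 90 uM beta-hydroxybutyryl-CoA with 1 mM NAD+ tracked fluorimetrically for 4 min.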
HSD17B inh = qHTS Assay for Inhibitors of HSD17B4, hydroxysteroid (17-beta) dehydrogenase 4 | Potency, µM (series often up to 57.1 µM), inactives show top-dose activity change, negative = inhibition, hits mostly inhibitors | 3-hydroxyacyl-CoA dehydrogenase type-2 (Homo sapiens), Q99714 | 75,000 compounds, 7.6% hits | recombinant HSD17B10, NADH fluorescence kinetic;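 further: the protocol describes HADH2 (HSD17B10) and not the HSD17B4 of the title; potency means the concentration at half of the fitted maximal effect; on the % scale 0 is the no-effect control and ±100 the full control effect; nearly all actives have a fitted effect of over 70% in size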
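20 nM HADH2, pH 9.0 Tris/Tween; cpd preinc 15 min RT; start w/ 1 mM NAD+ + 90 uM b-hydroxybutyryl-CoA; kinetic fluor ex360/em450 q30s x 4 min; delta last-first.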
A350 autofl = qHTS Assay for Spectroscopic Profiling in A350 Spectral Region. 59,000 compounds, 11% hits. max dye-equivalent concentration, M. AID 590, 2007. Compound autofluorescence, 340/450 nm, Alexa 350 dye-equivalents; active compounds read high; in the data active means max dye-equivalent concentration above about 10 nM; inconclusive means mostly about 1.1 nM to 9.6 nM
AID923 = qHTS Assay for Allosteric/Competitive Inhibitors of Caspase-1: Spectroscopic Profiling in AFC Spectral Region; compound fluorescence, AFC spectral region (405/520 nm); Potency, µM (top dose mostly 57.5 µM), inactives show at the highest dose fluorescence increase, usual class: activators; 75,000 compounds, 1.1% hits; further: potency means the concentration at half of the fitted maximal effect; 0% is about no effect
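Titrations up to 57 uM read every 20 sec for 3 min (405/520 nm) with 50 nM caspase 1 and 5 uM Ac-WEHD-AFC, pH 7.5 HEPES buffer. Fluorescence-vs-time intercept gave baseline, scaled against on-plate AFC standard.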
4-MU autofl = qHTS Assay for Spectroscopic Profiling in 4-MU Spectral Region; compound autofluorescence, 340/450 nm, 4-MU equivalents; active compounds read high; 59,000 compounds, 11% hits; max dye-equivalent concentration, M; in the data active means max dye-equivalent concentration above about 10 nM; inconclusive means mostly about 1.1 nM to 9.6 nM
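Compounds in 100 mM Tris, pH 8.0, sat 15 min at room temperature before fluorescence was read at 340 nm excitation/450 nm emission; a per-plate six-point 4-MU standard curve converted signals to dye-equivalent concentration at each compound concentration.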
An asterisk follows results filed as active; i = inactive; ? = inconclusive; . = not tested or not shown; [ ] = another dose, or the depositor's remark. Sampled rows, rich in hits. Any-hit rate of the full collection: about 14%. Unless noted, the call rests on the fitted dose curve; in most records, active means well fitted curve in the direction sought with a large enough effect; inconclusive means small, poorly fitted or top-dose-only effect, or another doubt; inactive means no such curve, though single readings can be large; an effect the other way counts as inactive or inconclusive.

SMILES	CRE Fsk mod	HADH2 inh	HSD17B inh	A350 autofl	AID923	4-MU autofl
COc1ccc(CCn2c(C)cc3c(c2=O)C(c2ccc4c(c2)OCO4)C(C#N)=C(N)O3)cc1OC (stereo unspecified)	.	.	.	3.4e-08M*	.	2.8e-08M*
FC(F)(F)c1ccc(C2[C@H]3CN(CC4CCCCC4)[C@H](c4ccccc4)C34CC2(c2ccccc2)C4)cc1 (stereo partly specified)	.	.	19%	.	4%	.
COc1ccc(-c2nc3ccccc3s2)cc1O	5%	?	?	i	0%	i
COc1ccc(OC)c(-c2nnc(-c3ccc(C)o3)o2)c1	?	13µM*	25µM*	2.3e-07M*	0%	2.4e-07M*
COC(=O)[C@@]1(Cc2ccc(OC)cc2)[C@H]2c3cc(C(=O)N4CCCC4)n(Cc4cc(F)c(F)c(F)c4)c3C[C@H]2CN1C(=O)c1ccccc1	-4%	7%	4%	.	2%	.
CCOc1ccccc1NS(=O)(=O)c1ccc(OC)c(OC)c1	25%	7%	7%	i	-1%	i
Cc1cccc2cc(C(c3nnnn3Cc3ccccc3)N3CCN(C)CC3)c(=O)[nH]c12 (stereo unspecified)	0%	3%	-18%	2.9e-08M*	1%	3e-08M*
COc1ccc(CCC(=O)NCc2cnn(C)c2)cc1	14%	32µM*	16µM*	5.4e-08M*	-1%	5.4e-08M*
COC(=O)c1oc2ccc(Br)cc2c1NC(=O)CN1CCN(C)CC1	0%	2%	3%	i	0%	i
CCC(=O)N1CCc2cc(OC)c(OC)cc2C1COc1ccc(C(=O)OC)cc1 (stereo unspecified)	4µM*	-5%	-8%	i	3%	i
Cc1cc(C(C)(C)C)cc(CNC2CCCCC2)c1O	-3%[7.6 µM]	11%[11.4 µM]	16%[11.4 µM]	i	0%[11.5 µM]	i
O=C(c1ccco1)N1CCC(n2nnc3ccccc32)CC1	-1%	3%	-3%	i	1%	i
COc1ccccc1-c1nnc(NC(=O)c2ccc(S(=O)(=O)N(C)Cc3ccccc3)cc2)o1	-13%	-10%	-5%	i	1%	i
COc1ccccc1NC(=O)CSc1nnc(-c2ccco2)n1Cc1ccco1	-3%	-6%	-6%	i	-1%	i
CN(Cc1ccccc1)c1nc2c(c(=O)[nH]c(=O)n2C)n1CCOc1ccccc1	5µM*	5%	?	i	-3%	i
CCc1ccccc1	-10%	1%	-1%	.	2%	.
COc1ccc(-c2nnc(SCC(=O)Nc3ncc(C)s3)n2-c2ccccc2)cc1OC	5µM*	3%	-8%	i	-1%	i
CCOC(=O)N1CCN(C(=O)CCCn2c(=S)[nH]c3ccccc3c2=O)CC1	10%	-25%	-3%	i	1%	i
Cn1c(=O)c2c(nc(CN3CCN(C(=O)c4ccco4)CC3)n2Cc2ccc(F)cc2)n(C)c1=O	0%	-9%	-18%	6.3e-08M*	0%	5.6e-08M*
CCC(C)(C)n1nnnc1C(c1cc2cc(C)cc(C)c2[nH]c1=O)N1CCCC1 (stereo unspecified)	6%	-5%	20µM*	1.1e-08M*	12%	1.2e-08M*
O=C(Nc1cnn(Cc2ccc(Cl)cc2Cl)c1)c1noc2c1CCCC2	-3%	-27%	-9%	.	-1%	.
CCCCCn1c(CN(C)Cc2ccccc2)nc2c1c(=O)n(C)c(=O)n2C	?	4%	-1%	4.1e-08M*	-1%	4.3e-08M*
CC(C)CC(C(=O)NCc1ccccn1)N1C(=O)c2ccccc2C1=O (stereo unspecified)	?	6%	-3%	?	0%	1.1e-08M*
CN(C)c1ncnc2ccc(-c3ccccc3C(F)(F)F)cc12	?	12%	-1%	i	-1%	i
CCc1ccc2[nH]c(=O)c(CN(CCCN3CCOCC3)C(=O)Nc3ccc(Cl)cc3)cc2c1	4%	-9%	4%	i	0%	i
SMILES	CRE Fsk mod	HADH2 inh	HSD17B inh	A350 autofl	AID923	4-MU autofl
Nc1nc(SCCc2ccccc2)c2[nH]cnc2n1	-1%[7.6 µM]	-6%[11.4 µM]	?	i	-4%[11.5 µM]	i
C=CCOC(=O)C(C(C)=O)C(NC(=O)OC)c1cccs1 (stereo unspecified)	.	0%[11.4 µM]	4%[11.4 µM]	.	1%[11.5 µM]	.
O=c1c2ccccc2nc2n1CCN2	3%	?	25µM*	.	0%	.
CCCc1cc(=O)n2[nH]c(-c3ccccc3)cc2n1	-4%	25%	32µM*	i	1%	i
CCCCOC(=O)n1c(=O)oc2ccccc21	-9%	-4%	0%	1.9e-08M*	-2%	1.3e-08M*
COc1ccc(OC)c(NC(=O)Cn2c(CCC(=O)O)ccc2-c2cccs2)c1	0%	-19%	-17%	?	3%	?
O=c1cc(-c2ccccc2)oc2cc(O)c(O)c(O)c12	18%	4µM*	2µM*	i	-5%	i
O=C1c2ccc(-c3nc4ccccc4o3)cc2C(=O)N1Cc1cccnc1	?	27%	15%	4.2e-08M*	1%	3.2e-08M*
COc1ccc(C=NCCCN2CCOCC2)cc1	.	.	.	4.6e-06M*	.	4.3e-06M*
N#CC1=C(SCc2ccccc2)NC2=C(C(=O)CCC2)C1c1ccc2c(c1)OCO2 (stereo unspecified)	.	.	.	i	.	i
CC(=NCC(=O)O)c1ccccc1	0%[7.6 µM]	3.2µM*	-3%[11.4 µM]	i	-3%[11.5 µM]	i
COc1nc(Nc2ccc(-c3nc4ccccc4o3)cc2)nc(N2CCOCC2)n1	?	32µM*	7.9µM*	2.3e-07M*	0%	2.3e-07M*
Cc1ccc(-c2ccc(/C=N/c3ncn[nH]3)o2)cc1Cl	.	.	.	1.3e-08M*	.	?
COc1ccc(C(=O)c2c(C)oc3ccc(O)c(CN4CCOCC4)c23)cc1	.	6%	-7%	.	2%	.
COc1cccc(C(=O)N(Cc2ccco2)Cc2cc3cccc(C)c3[nH]c2=O)c1	-4%	10%	?	i	0%	i
